Measurements reported in publication PMC5540273 (PLoS ONE, 2017).
Where two headings read alike, the source gives them in different places.

Tests used:
TAOK2 = conditions: concentration: 1 μM, replicates: in singlicate; n = 1
TAOK3 = conditions: concentration: 1 μM, replicates: in singlicate; n = 1
TBK1 = conditions: concentration: 1 μM, replicates: in singlicate; n = 1
TEC = conditions: concentration: 1 μM, replicates: in singlicate; n = 1
TESK1 = conditions: concentration: 1 μM, replicates: in singlicate; n = 1
TGFBR1 = conditions: n = 1
TGFBR2 = conditions: concentration: 1 μM, replicates: in singlicate; n = 1
TIE1 = conditions: concentration: 1 μM, replicates: in singlicate; n = 1
TIE2 = tested on: T1, TIE2; conditions: concentration: 1 μM, replicates: in singlicate; n = 1
T1 construct: gene TEK

TLK1 = conditions: concentration: 1 μM, replicates: in singlicate; n = 1
TLK2 = conditions: concentration: 1 μM, replicates: in singlicate; n = 1
TNIK = conditions: concentration: 1 μM, replicates: in singlicate; n = 1
TNK1 = conditions: concentration: 1 μM, replicates: in singlicate; n = 1
TNK2 = conditions: concentration: 1 μM, replicates: in singlicate; n = 1
TNNI3K = conditions: concentration: 1 μM, replicates: in singlicate; n = 1
TRKA = tested on: T2, TRKA; conditions: concentration: 1 μM, replicates: in singlicate; n = 1
T2 construct: gene NTRK1

TRKB = conditions: concentration: 1 μM, replicates: in singlicate; n = 1
TRKC = tested on: T3, TRKC; conditions: concentration: 1 μM, replicates: in singlicate; n = 1
T3 construct: gene NTRK3

TRPM6 = conditions: concentration: 1 μM, replicates: in singlicate; n = 1
TSSK1B = conditions: concentration: 1 μM, replicates: in singlicate; n = 1
[1] = concentration: 1 μM, replicates: in singlicate
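Note: KINOMEscan kinase panel screen.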

## O=C(c1ccc(-c2cc(-c3c[nH]nc3-c3ccccn3)ccn2)cc1)N1CCOCC1 [GW812171]
TAOK2
  %Inh: 33%
TAOK3
  %Inh: 2%
TBK1
  %Inh: 31%
TEC
  %Inh: 16%
TESK1
  %Inh: 11%
TGFBR1; 1 µM
  %Inh: 90.7%
TGFBR2
  %Inh: 11%
TIE1
  %Inh: 0%
TIE2
  %Inh: 1%
TLK1
  %Inh: 0%
TLK2
  %Inh: 13%
TNIK
  %Inh: 30%
TNK1
  %Inh: 0%
TNK2
  %Inh: 0%
TNNI3K
  %Inh: 0%
TRKA
  %Inh: 0%
TRKB
  %Inh: 0%
TRKC
  %Inh: 0%
TRPM6
  %Inh: 17%
TSSK1B
  %Inh: 0%

## O=C(NCCCN1CCOCC1)c1cccc(Nc2nccc(Nc3ccc(Oc4ccccc4)cc3)n2)c1 [GW663929]
TAOK2
  %Inh: 0%
TAOK3
  %Inh: 0%
TBK1
  %Inh: 26%
TEC
  %Inh: 70%
TESK1
  %Inh: 0%
TGFBR1; [1]
  %Inh: 0%
TGFBR2
  %Inh: 7%
TIE1
  %Inh: 11%
TIE2
  %Inh: 0%
TLK1
  %Inh: 18%
TLK2
  %Inh: 21%
TNIK
  %Inh: 3%
TNK1
  %Inh: 66%
TNK2
  %Inh: 19%
TNNI3K
  %Inh: 74%
TRKA
  %Inh: 8%
TRKB
  %Inh: 0%
TRKC
  %Inh: 0%
TRPM6
  %Inh: 52%
TSSK1B
  %Inh: 0%

## Cc1c(Cn2c(C)nn3c(=O)cc(N4CCOC(C)C4)nc23)cccc1C(F)(F)F (centres unmarked) [GSK2344444]
TAOK2
  %Inh: 0%
TAOK3
  %Inh: 0%
TBK1
  %Inh: 0%
TEC
  %Inh: 0%
TESK1
  %Inh: 0%
TGFBR1; [1]
  %Inh: 0%
TGFBR2
  %Inh: 0%
TIE1
  %Inh: 7%
TIE2
  %Inh: 0%
TLK1
  %Inh: 0%
TLK2
  %Inh: 0%
TNIK
  %Inh: 0%
TNK1
  %Inh: 9%
TNK2
  %Inh: 7%
TNNI3K
  %Inh: 0%
TRKA
  %Inh: 0%
TRKB
  %Inh: 0%
TRKC
  %Inh: 0%
TRPM6
  %Inh: 6%
TSSK1B
  %Inh: 17%

## Nc1nc(-c2ccc3c(N)n[nH]c3c2)cc(N2CCCC2)n1 [GSK2227430]
TAOK2
  %Inh: 0%
TAOK3
  %Inh: 0%
TBK1
  %Inh: 18%
TEC
  %Inh: 0%
TESK1
  %Inh: 2%
TGFBR1; [1]
  %Inh: 0%
TGFBR2
  %Inh: 0%
TIE1
  %Inh: 0%
TIE2
  %Inh: 0%
TLK1
  %Inh: 3%
TLK2
  %Inh: 0%
TNIK
  %Inh: 0%
TNK1
  %Inh: 0%
TNK2
  %Inh: 0%
TNNI3K
  %Inh: 0%
TRKA
  %Inh: 0%
TRKB
  %Inh: 0%
TRKC
  %Inh: 0%
TRPM6
  %Inh: 0%
TSSK1B
  %Inh: 0%

## Cn1cc(-c2ccc3c(c2)CCN3C(=O)Cc2ccccc2Cl)c2c(N)ncnc21 [GSK2608885]
TAOK2
  %Inh: 0%
TAOK3
  %Inh: 47%
TBK1
  %Inh: 14%
TEC
  %Inh: 100%
TESK1
  %Inh: 43%
TGFBR1; [1]
  %Inh: 8%
TGFBR2
  %Inh: 23%
TIE1
  %Inh: 96%
TIE2
  %Inh: 97.4%
TLK1
  %Inh: 29%
TLK2
  %Inh: 0%
TNIK
  %Inh: 69%
TNK1
  %Inh: 100%
TNK2
  %Inh: 74%
TNNI3K
  %Inh: 64%
TRKA
  %Inh: 42%
TRKB
  %Inh: 0%
TRKC
  %Inh: 0%
TRPM6
  %Inh: 33%
TSSK1B
  %Inh: 17%

## COc1cc(Nc2nccc(N3CCC(NC(=O)c4cccc(NC(C)=O)c4)C3)n2)cc(OC)c1OC (centres unmarked) [GSK1379754]
TAOK2
  %Inh: 0%
TAOK3
  %Inh: 0%
TBK1
  %Inh: 17%
TEC
  %Inh: 0%
TESK1
  %Inh: 15%
TGFBR1; [1]
  %Inh: 0%
TGFBR2
  %Inh: 0%
TIE1
  %Inh: 61%
TIE2
  %Inh: 0%
TLK1
  %Inh: 0%
TLK2
  %Inh: 0%
TNIK
  %Inh: 0%
TNK1
  %Inh: 0%
TNK2
  %Inh: 16%
TNNI3K
  %Inh: 0%
TRKA
  %Inh: 69%
TRKB
  %Inh: 0%
TRKC
  %Inh: 22%
TRPM6
  %Inh: 22%
TSSK1B
  %Inh: 18%

## O=c1cc(N2CCOCC2)nc2n(Cc3cccc(Cl)c3Cl)c(C3CC3)nn12 [GSK2358994]
TAOK2
  %Inh: 0%
TAOK3
  %Inh: 0%
TBK1
  %Inh: 26%
TEC
  %Inh: 13%
TESK1
  %Inh: 14%
TGFBR1; [1]
  %Inh: 0%
TGFBR2
  %Inh: 10%
TIE1
  %Inh: 0%
TIE2
  %Inh: 0%
TLK1
  %Inh: 25%
TLK2
  %Inh: 0%
TNIK
  %Inh: 10%
TNK1
  %Inh: 0%
TNK2
  %Inh: 5%
TNNI3K
  %Inh: 0%
TRKA
  %Inh: 1%
TRKB
  %Inh: 0%
TRKC
  %Inh: 0%
TRPM6
  %Inh: 0%
TSSK1B
  %Inh: 0%

## CCc1ccnc(/C=C/c2n[nH]c3cc(Sc4ccccc4C(=O)NC)ccc23)c1
TAOK2
  %Inh: 100%
TAOK3
  %Inh: 0%
TBK1
  %Inh: 0%
TEC
  %Inh: 3%
TESK1
  %Inh: 8%
TGFBR1; [1]
  %Inh: 0%
TGFBR2
  %Inh: 0%
TIE1
  %Inh: 48%
TIE2
  %Inh: 8%
TLK1
  %Inh: 0%
TLK2
  %Inh: 0%
TNIK
  %Inh: 5%
TNK1
  %Inh: 48%
TNK2
  %Inh: 0%
TNNI3K
  %Inh: 5%
TRKA
  %Inh: 56%
TRKB
  %Inh: 0%
TRKC
  %Inh: 0%
TRPM6
  %Inh: 4%
TSSK1B
  %Inh: 0%

## Cc1cccc(Cn2ccn3c(=O)cc(N4CCOCC4)nc23)c1 [GSK2297542]
TAOK2
  %Inh: 5%
TAOK3
  %Inh: 0%
TBK1
  %Inh: 10%
TEC
  %Inh: 11%
TESK1
  %Inh: 39%
TGFBR1; [1]
  %Inh: 3%
TGFBR2
  %Inh: 0%
TIE1
  %Inh: 0%
TIE2
  %Inh: 0%
TLK1
  %Inh: 16%
TLK2
  %Inh: 5%
TNIK
  %Inh: 0%
TNK1
  %Inh: 0%
TNK2
  %Inh: 23%
TNNI3K
  %Inh: 2%
TRKA
  %Inh: 0%
TRKB
  %Inh: 0%
TRKC
  %Inh: 12%
TRPM6
  %Inh: 33%
TSSK1B
  %Inh: 0%

## COc1ccc(Nc2ncc(C#N)c(Nc3ccccc3C(N)=O)n2)cc1N1CCN(C)CC1.Cl [GSK1558669]
TAOK2
  %Inh: 51%
TAOK3
  %Inh: 91.3%
TBK1
  %Inh: 99.5%
TEC
  %Inh: 93.5%
TESK1
  %Inh: 67%
TGFBR1; [1]
  %Inh: 46%
TGFBR2
  %Inh: 27%
TIE1
  %Inh: 98.5%
TIE2
  %Inh: 97.2%
TLK1
  %Inh: 96.2%
TLK2
  %Inh: 99.6%
TNIK
  %Inh: 99.3%
TNK1
  %Inh: 100%
TNK2
  %Inh: 94.8%
TNNI3K
  %Inh: 82%
TRKA
  %Inh: 100%
TRKB
  %Inh: 94.8%
TRKC
  %Inh: 94.6%
TRPM6
  %Inh: 46%
TSSK1B
  %Inh: 89%
